Screens as filed in PubChem.
The sample as a whole holds a higher share of hits than the screen did.
IDE exosite inh = exo-site inhibitors of human IDE, primary screen, biochemical, fluorescence anisotropy, probe displacement | Insulin-degrading enzyme (Homo sapiens), P14735 | purified IDE, FL-6b probe fluorescence polarization; stronger effect = lower value | z-score at 20 µM | 17,000 tested, 6.3% active;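 active means z-score of -3 or lower, meaning strong loss of probe binding signal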;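 further: His-tagged human IDE residues 42-1019 made in E. coli with 30 nM FL-6b probe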
Target sequence (P14735 42-1019 limits assumed): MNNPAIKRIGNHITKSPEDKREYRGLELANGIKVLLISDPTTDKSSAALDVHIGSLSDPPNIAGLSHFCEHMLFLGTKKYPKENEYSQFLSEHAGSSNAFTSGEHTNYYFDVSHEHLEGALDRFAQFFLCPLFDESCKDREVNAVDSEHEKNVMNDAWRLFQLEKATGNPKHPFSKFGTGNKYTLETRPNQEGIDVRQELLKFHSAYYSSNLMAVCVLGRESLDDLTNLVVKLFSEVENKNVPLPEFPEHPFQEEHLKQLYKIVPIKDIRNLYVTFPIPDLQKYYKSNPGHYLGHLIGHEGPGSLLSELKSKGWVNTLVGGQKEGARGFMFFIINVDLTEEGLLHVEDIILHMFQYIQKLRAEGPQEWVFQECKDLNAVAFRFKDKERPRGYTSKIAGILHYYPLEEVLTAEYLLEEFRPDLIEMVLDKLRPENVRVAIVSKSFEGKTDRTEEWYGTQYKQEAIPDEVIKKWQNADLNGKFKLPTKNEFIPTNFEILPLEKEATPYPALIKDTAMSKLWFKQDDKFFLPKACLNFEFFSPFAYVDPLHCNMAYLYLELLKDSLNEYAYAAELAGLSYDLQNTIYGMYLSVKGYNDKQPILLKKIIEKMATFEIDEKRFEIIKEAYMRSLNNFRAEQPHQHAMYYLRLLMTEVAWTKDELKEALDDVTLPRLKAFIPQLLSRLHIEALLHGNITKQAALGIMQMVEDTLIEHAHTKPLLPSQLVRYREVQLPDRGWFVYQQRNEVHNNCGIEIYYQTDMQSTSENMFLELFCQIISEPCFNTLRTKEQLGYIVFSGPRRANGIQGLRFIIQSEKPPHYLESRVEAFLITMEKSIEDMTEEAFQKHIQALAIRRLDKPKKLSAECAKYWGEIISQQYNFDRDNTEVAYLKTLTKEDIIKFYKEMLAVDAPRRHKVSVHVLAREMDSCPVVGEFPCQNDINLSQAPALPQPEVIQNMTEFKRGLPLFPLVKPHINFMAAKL
A number is an active result; 0 = inactive; ! = repeats disagree.

SMILES	IDE exosite inh
COCC#Cc1ccc([C@H]2[C@@H](CO)N3CCCCN(Cc4cncnc4)C[C@H]23)cc1	0
COc1cccc(-c2ccc([C@@H]3[C@@H](CO)N4C(=O)CN(C(=O)c5cccnc5)C[C@@H]34)cc2)c1	-3.7
O=C(c1cnccn1)N1CC(=O)N2[C@@H](CO)[C@H](c3ccc(-c4ccccc4)cc3)[C@@H]2C1	-3.8
C/C=C/c1ccc([C@@H]2[C@H](CO)N3C(=O)CN(Cc4ccc(F)cc4)C[C@@H]23)cc1	0
CC(C)NC(=O)N1CCCCN2[C@H](C1)[C@@H](c1ccc(C#Cc3ccccc3)cc1)[C@@H]2CO	-3.7
CN1c2ccc(Br)cc2[C@@H]2[C@@H](CCN2S(=O)(=O)c2ccccc2F)[C@@H]1CO	0
CCc1cnc(N2[C@H](C#N)[C@@H](c3ccc(-c4cccc(F)c4)cc3)[C@@H]2CO)s1	0
Cc1noc(C)c1NC(=O)N1C[C@H](O)COC[C@@H]2O[C@H](CC(=O)N[C@@H]3CCN(Cc4ccccc4)C3)CC[C@H]21	0
CC(C)[C@@H]1CCc2cnnn2COC[C@H](Cc2ccccc2)NC1=O	0
CNC(=O)C[C@H]1CC[C@@H]2[C@@H](COc3ccc(NS(=O)(=O)c4ccc(F)cc4)cc3C(=O)N2C)O1	0
OC[C@@H]1[C@H](c2ccc(-c3ccc(F)cc3)cc2)[C@H]2CN(Cc3ccncc3)CCCCN12	0
CC(C)NC(=O)N1CCCCN2[C@@H](CO)[C@H](c3ccc(C#C[C@@H](C)O)cc3)[C@@H]2C1	0
COc1ccccc1-c1ccc([C@@H]2[C@@H](CO)N3CCCCN(C(=O)c4cccnc4)C[C@@H]23)cc1	0
O=C(NC[C@H]1[C@H](c2ccccc2)[C@H](CO)N1C(=O)Cc1ccncc1)C1CCC1	0
O=C(Nc1cc(F)ccc1F)N1CCCCN2[C@H](CO)[C@H](c3ccc(-c4ccncc4)cc3)[C@H]2C1	0
O=C(c1ccccc1)N1[C@H](CO)[C@H](c2ccccc2)C12CN(Cc1nccs1)C2	0
CO[C@H]1CC[C@H]2CCOc3c(C#N)cccc3C(=O)N(C)C[C@@H](OC)[C@H](C)C(=O)N(C)C[C@H]1O2	0
Cc1ccc(-c2ccc([C@@H]3[C@H]4CN(C(=O)Nc5ccccc5)CCCCN4[C@H]3CO)cc2)cc1	0
CCS(=O)(=O)N1CC2(C1)[C@H](c1ccccc1)[C@H](CO)N2C(=O)c1ccccc1	0
COc1ccccc1NC(=O)N1CCCCN2[C@H](C1)[C@@H](c1ccc(-c3cccc(C)c3)cc1)[C@@H]2CO	0
O=C(Nc1ccc(F)cc1)N1CC(=O)N2[C@H](CO)[C@@H](c3ccc(-c4ccccc4)cc3)[C@@H]2C1	-4.78
C[C@@H](O)C#Cc1ccc([C@@H]2[C@@H](CO)N3CCCCN(C(=O)Nc4ccccc4)C[C@H]23)cc1	0
CCCC#Cc1ccc([C@@H]2[C@H](CO)N3C(=O)CN(C(=O)NCCC)C[C@@H]23)cc1	0
OC[C@@H]1[C@H](c2ccc(C#Cc3ccccc3)cc2)[C@H]2CN(Cc3cncnc3)CCCCN12	-8.5
CN1[C@@H]2c3ccc(-c4ccccc4F)c(=O)n3C[C@@H]2[C@@H](CO)[C@@H]1C(=O)Nc1nccs1	0
SMILES	IDE exosite inh
COc1cccc(C#Cc2ccc([C@H]3[C@H]4CN(C(=O)c5ccccc5)CC(=O)N4[C@H]3CO)cc2)c1	0
Cc1cccc(-c2ccc([C@H]3[C@@H](CO)N4C(=O)CN(C(=O)NC5CCCCC5)C[C@@H]34)cc2)c1	-10.1
CC(C)CC#Cc1ccc([C@H]2[C@H](CO)N3C(=O)CN(C(=O)c4cnccn4)C[C@@H]23)cc1	0
CC(C)C#Cc1ccc([C@@H]2[C@H](CO)N3CCCCN(C(=O)Nc4ccccc4)C[C@@H]23)cc1	0
O=C(CN1CCOCC1)N1CCCCN2[C@H](CO)[C@@H](c3ccc(/C=C/c4ccccc4)cc3)[C@@H]2C1	-3.7
CC1C=NC(S(=O)(=O)N2CC[C@@H]3[C@H](CO)N(C)c4ccc(C#Cc5cccnc5)cc4[C@@H]32)=N1 (stereo not given in full)	0
CCc1sc(N2[C@H](C#N)[C@H](c3ccccc3-c3ccc(F)cc3)[C@@H]2CO)nc1C	0
O=C(Cc1ccncc1)N1CC(=O)N2[C@H](C1)[C@@H](c1ccc(C3=CCCC3)cc1)[C@@H]2CO	0
O=C(c1ccc2c(c1)OCO2)N1CC(=O)N2[C@H](CO)[C@H](c3ccc(C#Cc4ccccc4)cc3)[C@H]2C1	0
COc1ccccc1C#Cc1ccc([C@@H]2[C@@H](C#N)N(C(=O)C3CC3)[C@H]2CO)cc1	-4.2
Cc1ccc(S(=O)(=O)N2C[C@@H]3N[C@H](C2)C3c2ccc(-c3ccc(C(=O)N(C)C)cc3)cc2)cc1 (stereo not given in full)	0
CC(C)(C)[S@@](=O)N1Cc2cc(C(=O)N3CCOCC3)nc(-c3cccc(-c4ccccc4F)c3)c2[C@H]1CCO	0
COCC(=O)N1CC2(CCN(C(=O)c3cccnc3)CC2)c2c([nH]c3cc(OC)ccc23)[C@@H]1CO	0
CCC(=O)N1CC(=O)N2[C@H](CO)[C@H](c3ccc(C#Cc4cccnc4)cc3)[C@H]2C1	0
O=C(CN1CCOCC1)N1CCCCN2[C@H](CO)[C@@H](c3ccc(C#Cc4ccccc4F)cc3)[C@@H]2C1	0
CC(C)NC(=O)N1CCCCN2[C@H](C1)[C@@H](c1ccc(C#C[C@H](C)O)cc1)[C@@H]2CO	0
COCC#Cc1ccc([C@H]2[C@H]3CN(C(=O)Nc4ccc(F)cc4)CC(=O)N3[C@H]2CO)cc1	0
COCC(=O)N1CC(=O)N2[C@H](CO)[C@@H](c3ccc(C#Cc4cccc(OC)c4)cc3)[C@@H]2C1	-4.5
CCC(=O)N1CC(=O)N2[C@H](CO)[C@H](c3ccc(-c4ccncc4)cc3)[C@@H]2C1	0
COc1ccccc1NC(=O)N1CCCCN2[C@@H](CO)[C@H](c3ccc(-c4cccc(C)c4)cc3)[C@@H]2C1	0
CC(C)NC(=O)N1[C@@H]2CNC[C@H]1C2c1ccc(-c2cccc(C#N)c2)cc1 (stereo not given in full)	0
N#C[C@H]1[C@H](c2ccccc2C2=CCCCC2)[C@H](CO)N1C(=O)c1cccc(F)c1	0
Cc1ccccc1-c1ccc([C@@H]2[C@H]3CN(S(=O)(=O)c4cn(C)cn4)CCCCN3[C@H]2CO)cc1	-18.5
CS(=O)(=O)N1CC(=O)N2[C@H](C1)[C@H](c1ccc(C#Cc3ccc(F)cc3)cc1)[C@@H]2CO	0
COCC(=O)N1CC(=O)N2[C@H](C1)[C@@H](c1ccc(C#Cc3cccnc3)cc1)[C@@H]2CO	0
SMILES	IDE exosite inh
CN(C)C(=O)C[C@H]1C[C@@H]2c3cc(NC(=O)c4cccnc4)ccc3O[C@@H]2[C@H](CO)O1	0
CC(C)C#Cc1ccc([C@H]2[C@H](CO)N3C(=O)CN(C(=O)c4ccc5c(c4)OCO5)C[C@@H]23)cc1	0
COc1ccc(-c2ccc([C@@H]3[C@H]4CN(C(=O)c5ccc(F)cc5)CCCCN4[C@H]3CO)cc2)cc1	0
CCC(=O)N1[C@@H](C#N)[C@@H](c2ccccc2-c2ccccc2)[C@@H]1CO	0
CS(=O)(=O)N1[C@@H](C#N)[C@@H](c2ccc(-c3ccccc3F)cc2)[C@@H]1CO	0
Cn1cnc(S(=O)(=O)N2CCCCN3[C@H](CO)[C@H](c4ccc(C5=CCCCC5)cc4)[C@@H]3C2)c1	0
C[C@H](CO)N1C[C@H](C)[C@H](CN(C)C(=O)Nc2ccc3c(c2)OCO3)OCCCC[C@H](C)Oc2ccc(NS(=O)(=O)c3ccc(F)cc3)cc2C1=O	0
